Measurements: PubChem BioAssay (NCI)
“And” between values parts separate entries of the source, which are not always exact repeats. Equal entries are not always repeated. Compounds without any hit were thinned out: in the full panel of roughly 83,000, 20% have a hit.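 Plates (96-well) were seeded with cells, treated with compound at one concentration, and incubated for 48 hours before percent growth was determined.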 The source made the active and inactive calls. The calls were made as follows: active = growth percent below 10; inactive = the rest.

How the values were obtained:
Assay in all cases: NCI-60 one-dose screen, 48 h (100 = growth as untreated, 0 = no growth, -100 = all killed)
Conditions in all cases: 10 µM unless noted
NCI-H23 lung = test system: NCI-H23 lung
NCI-H226 lung = test system: NCI-H226 lung
NCI-H322M lung = test system: NCI-H322M lung
HOP-62 NSCLC = test system: HOP-62 NSCLC
NCI-H460 lung = test system: NCI-H460 lung
HOP-92 NSCLC = test system: HOP-92 NSCLC
NCI-H522 lung = test system: NCI-H522 lung
A549/ATCC NSCLC = test system: A549/ATCC NSCLC
786-0 renal = test system: 786-0 renal
COLO 205 colon = test system: COLO 205 colon

Measured: growth

Nc1nc(Cl)nc2c1ncn2C1OC(CO)C(O)C1O (stereo not given)
inactive: NCI-H23 lung 19.9% and 34.4% | NCI-H226 lung 110% | NCI-H322M lung 93.1% and 101% | HOP-62 NSCLC 46.6% and 63.7% | NCI-H460 lung 80% and 87.4% | HOP-92 NSCLC 42.8% | NCI-H522 lung 50.6% and 52.1% | A549/ATCC NSCLC 46.2% and 49.9% | 786-0 renal 24.1% and 37.5% | COLO 205 colon 70%

COc1ccc(C(=O)c2ccc(OC)c(OC)c2OC)cc1
20.1% (inactive) and 5.6% (active): NCI-H460 lung
inactive: NCI-H23 lung 41.1% and 40.7% | NCI-H226 lung 62.8% and 53.2% | NCI-H322M lung 59% | HOP-62 NSCLC 41.7% and 25.5% | HOP-92 NSCLC 59.6% and 41.5% | NCI-H522 lung 11.2% and 12.1% | A549/ATCC NSCLC 47% and 41.3% | 786-0 renal 74% and 46.1%
active: COLO 205 colon 3.87% and -14.7%

Cc1ccc2nc3ccccc3c(NCc3ccc(Cl)cc3)c2c1
inactive: NCI-H23 lung 46% | NCI-H226 lung 72.3% | NCI-H322M lung 55.9% | HOP-62 NSCLC 65.3% | NCI-H460 lung 29.5% | NCI-H522 lung 54.2% | A549/ATCC NSCLC 40.8% | 786-0 renal 34.7%
active: HOP-92 NSCLC -4.63% | COLO 205 colon -53.3%

CC[C@]12CN3CCc4c([nH]c5ccccc45)[C@@](C(=O)OC)(c4cc5c(cc4OC)N(C)[C@H]4[C@@](O)(C(=O)OC)[C@H](OC(C)=O)[C@]6(CC)C=CCN7CC[C@]54[C@@H]76)CC(C3)[C@H]1O2 (stereo not given in full)
active: NCI-H460 lung -27.3% | HOP-92 NSCLC 9.26% | NCI-H522 lung -5.19% | COLO 205 colon -49.9%
inactive: NCI-H23 lung 21.1% | NCI-H226 lung 42.6% | NCI-H322M lung 41% | HOP-62 NSCLC 50.9% | A549/ATCC NSCLC 20.9% | 786-0 renal 19.6%

C=C1C(=O)O[C@@H]2[C@H]3[C@H](COC(C)=O)[C@@H](OC(C)=O)C[C@H]3C(=C)[C@@H](O)C[C@@H]12
inactive: NCI-H23 lung 96.2% | NCI-H226 lung 98.8% | NCI-H322M lung 102% | HOP-62 NSCLC 91.7% | NCI-H460 lung 103% | HOP-92 NSCLC 99.8% | NCI-H522 lung 73% | A549/ATCC NSCLC 90.6% | 786-0 renal 85.8% | COLO 205 colon 100%

COc1ccc(/C(C)=C(\c2ccc(OCCN3CCOCC3)cc2)c2ccc(OC(=O)C3CCCCC3)cc2)cc1
inactive: NCI-H23 lung 101% | NCI-H226 lung 113% | NCI-H322M lung 99.5% | HOP-62 NSCLC 108% | NCI-H460 lung 107% | HOP-92 NSCLC 109% | NCI-H522 lung 104% | A549/ATCC NSCLC 106% | 786-0 renal 104% | COLO 205 colon 110%

CCN1C(=O)/C(=c2\sc3n(c2=O)C2C(NN=3)N(CC)C(=O)N2CC)c2ccccc21 (stereo not given)
inactive: NCI-H23 lung 34.5% | NCI-H226 lung 103% | NCI-H322M lung 46.5% | HOP-62 NSCLC 32.1% | HOP-92 NSCLC 39.2% | NCI-H522 lung 19.9% | A549/ATCC NSCLC 32.8% | 786-0 renal 30.9%
active: NCI-H460 lung 4.65% | COLO 205 colon -11.5%

Clc1nccc2c(-c3csc(-c4c[nH]c5ccc(Br)cc45)n3)c[nH]c12
inactive: NCI-H23 lung 31.9% | NCI-H226 lung 33.6% | NCI-H322M lung 70.4% | A549/ATCC NSCLC 15.1%
active: HOP-62 NSCLC 7.78% | NCI-H460 lung -5.23% | HOP-92 NSCLC 6.84% | NCI-H522 lung 1.55% | 786-0 renal -68.2% | COLO 205 colon 7.99%

[2H]C([2H])([2H])Oc1cc(F)ccc1/C=C/C(=O)/C=C(/C=C/c1ccc(F)cc1OC([2H])([2H])[2H])OB(F)F
inactive: NCI-H23 lung 26.2% | NCI-H226 lung 63.4% | NCI-H322M lung 82% | HOP-62 NSCLC 102% | NCI-H460 lung 49.7% | HOP-92 NSCLC 83.2% | NCI-H522 lung 31.4% | A549/ATCC NSCLC 58.3% | 786-0 renal 44.3% | COLO 205 colon 21.3%

CCN(CC)CCOc1ccc(/C(=C(\Cl)c2ccccc2)c2ccccc2)cc1
-40% (active) and 61.3% (inactive): HOP-62 NSCLC
active: NCI-H460 lung 5.92% | COLO 205 colon -74.8% and -60.4%
inactive: NCI-H23 lung 61.2% and 81.6% | NCI-H226 lung 27.6% and 49.4% | NCI-H322M lung 74.8% | HOP-92 NSCLC 30.6% and 83.7% | NCI-H522 lung 43.9% and 98.7% | A549/ATCC NSCLC 84.8%
-65.1% (active) and 87.8% (inactive): 786-0 renal

CCCN1C(=O)/C(=c2\sc3n(c2=O)C2C(NN=3)N(CC)C(=O)N2CC)c2ccccc21 (stereo not given)
inactive: NCI-H23 lung 37.8% | NCI-H226 lung 57.1% | NCI-H322M lung 53.1% | HOP-62 NSCLC 45.8% | HOP-92 NSCLC 67.7% | A549/ATCC NSCLC 26.2% | 786-0 renal 36.5% | COLO 205 colon 17.5%
active: NCI-H460 lung 5.57% | NCI-H522 lung 1.15%

CCN1C(=S)N(CC)C2C1NC(=S)N2/N=C/C=C/c1ccccc1 (stereo not given)
active: NCI-H522 lung -7.6%
inactive: NCI-H23 lung 58.5% | NCI-H226 lung 64.5% | NCI-H322M lung 51.1% | HOP-62 NSCLC 44.4% | NCI-H460 lung 12.4% | HOP-92 NSCLC 62.2% | A549/ATCC NSCLC 37.6% | 786-0 renal 40.9% | COLO 205 colon 33.4%

C=C(CNCCO)[C@@H]1CC[C@]2(CO)CC[C@]3(C)[C@H](CC[C@@H]4[C@@]5(C)CCC(NCCc6ccc(O)cc6)C(C)(C)[C@@H]5CC[C@]43C)[C@@H]12 (stereo not given in full)
active: NCI-H23 lung -63% | NCI-H226 lung -47.6% | NCI-H322M lung -41% | HOP-62 NSCLC -84.4% | NCI-H460 lung -80.4% | HOP-92 NSCLC -66.1% | NCI-H522 lung -79.5% | A549/ATCC NSCLC -71.3% | 786-0 renal -92.8% | COLO 205 colon -84.4%

COc1cc(Cl)cc(-c2nn(C(=O)NS(=O)(=O)c3ccc(Cl)cc3)cc2-c2ccncc2)c1
inactive: NCI-H23 lung 89.1% | NCI-H226 lung 70.7% | NCI-H322M lung 96.5% | HOP-62 NSCLC 59.4% | NCI-H460 lung 111% | HOP-92 NSCLC 26.6% | NCI-H522 lung 74.3% | A549/ATCC NSCLC 65.1% | 786-0 renal 67.9% | COLO 205 colon 72.1%

O=S(=O)(O)c1ccc(N=Nc2ccc(N=Nc3cccc4ccccc34)c(S(=O)(=O)O)c2)cc1
inactive: NCI-H23 lung 91.5% | NCI-H226 lung 90.1% | NCI-H322M lung 102% | HOP-62 NSCLC 107% | NCI-H460 lung 98.9% | HOP-92 NSCLC 83.4% | NCI-H522 lung 103% | A549/ATCC NSCLC 109% | 786-0 renal 107% | COLO 205 colon 100%

Cc1nc2cccc(NCCCCC(=O)NO)c2c(=O)n1-c1ccccc1
inactive: NCI-H23 lung 69.3% | NCI-H226 lung 83.9% | NCI-H322M lung 66.1% | HOP-62 NSCLC 50.3% | NCI-H460 lung 76.5% | HOP-92 NSCLC 43.3% | NCI-H522 lung 43.5% | A549/ATCC NSCLC 78.8% | 786-0 renal 69.7% | COLO 205 colon 62.4%

COc1ccc(C/C(C)=C(/c2ccc(OCCN3CCCC3)cc2)c2ccc(OC(=O)NCc3ccccc3)cc2)cc1
inactive: NCI-H23 lung 93.6% | NCI-H226 lung 102% | NCI-H322M lung 92% | HOP-62 NSCLC 91.9% | NCI-H460 lung 63.8% | HOP-92 NSCLC 66.2% | NCI-H522 lung 92.6% | A549/ATCC NSCLC 72.3% | 786-0 renal 69.8% | COLO 205 colon 77%

COc1cc(CNC(=O)CCCC/C=C/C(C)C)ccc1O
inactive: NCI-H23 lung 101% | NCI-H226 lung 94.2% and 92.4% | NCI-H322M lung 124% and 88.7% | HOP-62 NSCLC 89% and 104% | NCI-H460 lung 106% and 114% | HOP-92 NSCLC 84.4% | NCI-H522 lung 83.1% and 75.5% | A549/ATCC NSCLC 106% and 115% | 786-0 renal 107% and 101% | COLO 205 colon 101% and 111%

FC(F)(F)Sc1ccc(/C=C/c2cc(/C=C/c3ccc(SC(F)(F)F)cc3)n(-c3ccccc3)n2)cc1
inactive: NCI-H23 lung 103% | NCI-H226 lung 89.5% | NCI-H322M lung 93.7% | HOP-62 NSCLC 90.8% | NCI-H460 lung 99.8% | HOP-92 NSCLC 87.3% | NCI-H522 lung 89.4% | A549/ATCC NSCLC 89.5% | 786-0 renal 91.8% | COLO 205 colon 92.8%

N#CSc1c[nH]c2ccc(/C=C/C(=O)/C=C(/C=C/c3ccc4[nH]cc(SC#N)c4c3)OB(F)F)cc12
active: NCI-H23 lung -28.3% | NCI-H226 lung -66.1% | NCI-H460 lung 3.07% | HOP-92 NSCLC -74.1% | NCI-H522 lung -69.7% | A549/ATCC NSCLC 4.65% | 786-0 renal -46.5% | COLO 205 colon -63.9%
inactive: NCI-H322M lung 94.9% | HOP-62 NSCLC 14.7%

COc1ccc2c(c1)oc1c(C)c3c(c(C)c12)C(=O)N(Nc1ccccc1)C3=O
inactive: NCI-H23 lung 98.5% | NCI-H226 lung 106% | NCI-H322M lung 95.5% | HOP-62 NSCLC 88.9% | NCI-H460 lung 98.9% | HOP-92 NSCLC 100% | NCI-H522 lung 95.7% | A549/ATCC NSCLC 112% | 786-0 renal 92.8% | COLO 205 colon 94%

S=c1nc(CS)[nH]c2ccccc12
inactive: NCI-H23 lung 89.5% | NCI-H226 lung 87.4% | NCI-H322M lung 95.6% | HOP-62 NSCLC 89.6% | NCI-H460 lung 100% | HOP-92 NSCLC 96.8% | NCI-H522 lung 95.6% | A549/ATCC NSCLC 96.6% | 786-0 renal 103% | COLO 205 colon 112%

CCC(=C(c1ccc(OCCCN(C)C)cc1)c1ccc(OCCCN(C)C)cc1)c1ccc(Cl)cc1
active: NCI-H23 lung -80% | NCI-H226 lung -66.8% | NCI-H322M lung -96.8% | HOP-62 NSCLC -78% | NCI-H460 lung -71.1% | HOP-92 NSCLC -80% | NCI-H522 lung -66.5% | A549/ATCC NSCLC -69.9% | 786-0 renal -86.8% | COLO 205 colon -67.3%
